# Source: article PMC7862700, “An all-to-all approach to the identification of sequence-specific readers for epigenetic DNA modifications on cytosine”
# Legend:
# Experiment in all cases: DAPPL (digital affinity profiling via proximity ligation, sequencing); 10 mM Tris-HCl pH 7.5, 50 mM NaCl, 1 mM DTT, 4% glycerol, room temperature, 30 min; GST-TFs on glutathione beads, 16-mer random dsDNA library, 0.1% formaldehyde crosslink after washing; high values mean tight binding
# Conditions in all cases: protein: recombinant; tags: N-terminal GST; dsDNA, one strand shown
# [1] = biological target: T1, FLI1 (Homo sapiens, UniProt Q01543 1-452)
# T1 sequence: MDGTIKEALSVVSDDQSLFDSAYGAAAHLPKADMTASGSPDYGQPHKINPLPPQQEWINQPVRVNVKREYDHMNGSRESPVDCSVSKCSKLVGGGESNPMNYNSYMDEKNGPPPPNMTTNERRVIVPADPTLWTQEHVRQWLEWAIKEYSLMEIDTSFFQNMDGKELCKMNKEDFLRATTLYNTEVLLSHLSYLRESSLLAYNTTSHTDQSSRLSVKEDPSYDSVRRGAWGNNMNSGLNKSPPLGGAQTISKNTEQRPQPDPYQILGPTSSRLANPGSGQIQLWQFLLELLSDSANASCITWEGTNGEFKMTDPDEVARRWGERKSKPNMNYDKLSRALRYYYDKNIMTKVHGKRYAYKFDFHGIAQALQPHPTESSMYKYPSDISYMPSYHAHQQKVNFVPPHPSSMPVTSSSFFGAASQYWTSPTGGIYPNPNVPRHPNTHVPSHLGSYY
# Method in brief: (§1)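 Yeast served to express human transcription factors as GST fusions, which were then captured on glutathione beads and labelled with DNA barcodes. Pooled with a tag-only sample, they were incubated with 200 nmole of a 16-mer random double-stranded DNA library for 30 min at room temperature in Tris/NaCl/DTT/glycerol buffer, washed, crosslinked with 0.1% formaldehyde, ligated by proximity, amplified by PCR and sequenced. Dividing each hexamer's read frequency for a factor by its frequency for the tag-only sample gives the binding signal.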
# [2] = biological target: T2, ELK1 (Homo sapiens, UniProt P19419 1-428)
# T2 sequence: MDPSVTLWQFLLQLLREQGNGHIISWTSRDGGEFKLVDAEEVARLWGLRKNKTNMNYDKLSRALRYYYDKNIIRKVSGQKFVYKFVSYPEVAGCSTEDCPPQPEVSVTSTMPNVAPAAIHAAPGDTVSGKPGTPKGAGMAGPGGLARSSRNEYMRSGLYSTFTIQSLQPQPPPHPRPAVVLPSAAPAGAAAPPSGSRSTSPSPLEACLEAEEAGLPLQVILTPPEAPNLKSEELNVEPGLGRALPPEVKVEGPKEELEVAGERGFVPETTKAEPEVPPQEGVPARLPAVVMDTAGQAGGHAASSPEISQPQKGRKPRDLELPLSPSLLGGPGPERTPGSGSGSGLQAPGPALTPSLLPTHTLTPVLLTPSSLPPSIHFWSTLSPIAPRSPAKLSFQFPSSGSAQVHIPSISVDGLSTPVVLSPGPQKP
# Method in brief: as §1
# [3] = biological target: T3, GABPA (Homo sapiens, UniProt Q06546 1-454)
# T3 sequence: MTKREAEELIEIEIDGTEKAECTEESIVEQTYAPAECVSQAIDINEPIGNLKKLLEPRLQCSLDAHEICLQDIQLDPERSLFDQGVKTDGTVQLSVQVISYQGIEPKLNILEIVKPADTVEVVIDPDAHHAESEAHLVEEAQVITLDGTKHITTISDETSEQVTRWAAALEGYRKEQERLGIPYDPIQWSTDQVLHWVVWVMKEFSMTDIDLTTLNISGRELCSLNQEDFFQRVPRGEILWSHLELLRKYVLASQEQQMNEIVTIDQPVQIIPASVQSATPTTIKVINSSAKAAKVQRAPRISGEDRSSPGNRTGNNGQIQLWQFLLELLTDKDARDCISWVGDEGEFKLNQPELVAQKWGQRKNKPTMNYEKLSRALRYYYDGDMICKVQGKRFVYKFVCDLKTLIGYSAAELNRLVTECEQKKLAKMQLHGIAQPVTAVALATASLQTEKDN
# Method in brief: as §1
# [4] = biological target: T4, ERG (Homo sapiens, UniProt P11308 1-479)
# T4 sequence: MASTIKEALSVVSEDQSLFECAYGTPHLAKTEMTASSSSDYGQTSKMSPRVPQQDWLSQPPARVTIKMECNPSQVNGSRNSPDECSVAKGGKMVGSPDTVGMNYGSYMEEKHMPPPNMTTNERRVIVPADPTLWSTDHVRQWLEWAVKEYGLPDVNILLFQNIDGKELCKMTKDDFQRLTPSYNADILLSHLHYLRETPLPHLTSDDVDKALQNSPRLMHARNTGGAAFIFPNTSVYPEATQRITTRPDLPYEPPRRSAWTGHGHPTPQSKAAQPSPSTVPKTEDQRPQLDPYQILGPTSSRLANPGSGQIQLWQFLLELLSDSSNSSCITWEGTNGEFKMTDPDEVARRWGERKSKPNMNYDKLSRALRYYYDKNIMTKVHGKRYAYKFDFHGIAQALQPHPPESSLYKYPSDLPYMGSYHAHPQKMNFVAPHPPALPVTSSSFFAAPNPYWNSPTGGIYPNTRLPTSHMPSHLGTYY
# Method in brief: as §1
# [5] = biological target: ELF1 (Homo sapiens, UniProt P32519 1-619)
# Sequence of ELF1 (P32519 whole entry): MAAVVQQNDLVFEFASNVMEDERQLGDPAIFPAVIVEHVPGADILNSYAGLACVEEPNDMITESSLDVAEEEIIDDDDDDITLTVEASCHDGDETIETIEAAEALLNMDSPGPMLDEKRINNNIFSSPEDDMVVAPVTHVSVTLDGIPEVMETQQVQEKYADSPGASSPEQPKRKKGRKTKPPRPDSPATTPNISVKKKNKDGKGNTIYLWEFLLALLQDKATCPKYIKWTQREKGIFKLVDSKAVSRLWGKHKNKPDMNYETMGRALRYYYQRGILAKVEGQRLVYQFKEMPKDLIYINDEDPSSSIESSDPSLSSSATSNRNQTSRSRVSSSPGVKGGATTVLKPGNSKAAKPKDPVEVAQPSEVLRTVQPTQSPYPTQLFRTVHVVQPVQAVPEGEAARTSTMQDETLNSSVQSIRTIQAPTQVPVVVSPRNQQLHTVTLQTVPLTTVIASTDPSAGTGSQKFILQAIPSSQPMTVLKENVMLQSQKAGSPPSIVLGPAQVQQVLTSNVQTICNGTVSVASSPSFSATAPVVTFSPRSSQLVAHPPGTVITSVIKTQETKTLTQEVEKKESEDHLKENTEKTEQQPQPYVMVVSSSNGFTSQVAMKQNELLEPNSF
# Method in brief: as §1
# [6] = biological target: T5, EHF (Homo sapiens, UniProt Q9NZC4 1-300)
# T5 sequence: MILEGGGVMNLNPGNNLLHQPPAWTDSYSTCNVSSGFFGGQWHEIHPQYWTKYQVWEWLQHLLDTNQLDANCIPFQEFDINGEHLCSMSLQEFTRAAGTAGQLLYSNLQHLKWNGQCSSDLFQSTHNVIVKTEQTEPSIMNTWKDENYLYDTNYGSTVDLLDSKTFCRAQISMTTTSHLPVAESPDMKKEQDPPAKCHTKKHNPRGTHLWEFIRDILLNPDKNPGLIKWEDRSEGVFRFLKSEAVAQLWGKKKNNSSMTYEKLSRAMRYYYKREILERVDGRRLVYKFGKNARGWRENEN
# Method in brief: as §1
# [7] = biological target: SPIB (Homo sapiens, UniProt Q01892 1-262)
# Sequence of SPIB (Q01892 whole entry): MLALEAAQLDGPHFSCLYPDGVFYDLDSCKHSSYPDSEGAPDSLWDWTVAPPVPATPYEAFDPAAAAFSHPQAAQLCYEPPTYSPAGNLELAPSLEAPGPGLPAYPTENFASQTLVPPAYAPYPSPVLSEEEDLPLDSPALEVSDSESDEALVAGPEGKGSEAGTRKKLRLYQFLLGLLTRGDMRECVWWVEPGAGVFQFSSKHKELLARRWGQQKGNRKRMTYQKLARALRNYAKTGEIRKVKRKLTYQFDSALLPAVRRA
# Method in brief: as §1
# [8] = biological target: T6, ELK3 (Homo sapiens, UniProt P41970 1-407)
# T6 sequence: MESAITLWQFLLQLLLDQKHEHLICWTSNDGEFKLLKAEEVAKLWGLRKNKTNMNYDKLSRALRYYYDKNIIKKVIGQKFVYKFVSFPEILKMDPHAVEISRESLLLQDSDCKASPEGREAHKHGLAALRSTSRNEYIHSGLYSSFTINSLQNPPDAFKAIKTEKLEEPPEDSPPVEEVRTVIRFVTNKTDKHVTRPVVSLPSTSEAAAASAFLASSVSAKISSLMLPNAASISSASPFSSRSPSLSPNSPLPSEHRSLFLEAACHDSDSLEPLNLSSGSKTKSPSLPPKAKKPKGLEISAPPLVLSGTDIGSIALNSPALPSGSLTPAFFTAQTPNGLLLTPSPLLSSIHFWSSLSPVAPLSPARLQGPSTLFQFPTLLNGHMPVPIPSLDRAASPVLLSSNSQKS
# Method in brief: as §1
# [9] = biological target: T7, SPIC (Homo sapiens, UniProt Q8N5J4 1-248)
# T7 sequence: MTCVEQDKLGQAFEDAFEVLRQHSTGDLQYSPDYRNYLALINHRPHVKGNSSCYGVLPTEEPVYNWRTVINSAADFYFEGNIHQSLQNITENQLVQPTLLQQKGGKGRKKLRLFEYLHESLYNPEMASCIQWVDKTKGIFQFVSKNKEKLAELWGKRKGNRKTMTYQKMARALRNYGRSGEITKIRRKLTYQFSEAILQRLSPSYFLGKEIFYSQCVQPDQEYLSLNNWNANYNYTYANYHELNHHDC
# Method in brief: as §1
sequence,measurement,setting,value
CGTCTG,binding signal,[1],"1.13 fold enrichment (6-mer frequency, TF over GST control)"
same,binding signal,[2],"1.06 fold enrichment (6-mer frequency, TF over GST control)"
same,binding signal,[3],"1.06 fold enrichment (6-mer frequency, TF over GST control)"
same,binding signal,[4],"1.11 fold enrichment (6-mer frequency, TF over GST control)"
same,binding signal,[5],"1.11 fold enrichment (6-mer frequency, TF over GST control)"
same,binding signal,[6],"1.07 fold enrichment (6-mer frequency, TF over GST control)"
same,binding signal,[7],"1.18 fold enrichment (6-mer frequency, TF over GST control)"
same,binding signal,[8],"1.05 fold enrichment (6-mer frequency, TF over GST control)"
same,binding signal,[9],"1.17 fold enrichment (6-mer frequency, TF over GST control)"
